# ALOX12 inh – Primary qHTS assay for inhibitors of human arachidonate 12S-lipoxygenase (ALOX12): Round 2 | Polyunsaturated fatty acid lipoxygenase ALOX12 (Homo sapiens), P18054 | purified 12hLO, xylenol orange hydroperoxide absorbance | Potency, µM (highest dose often 108 µM), inactives show at the top dose activity change, negative = inhibition, most hits filed as inhibitors | 580,000 compounds, 1.1% hits | AID 1671190, 2021; active = well fitted inhibition curve with a large enough effect; inconclusive = small, poorly fitted or top-dose-only effect, or another doubt; inactive = no such curve, though single readings can be large or run the other way; note: potency is the fitted concentration of half-maximal effect; % is set by controls: 0 for no effect and ±100 for the full control effect
# Target sequence (P18054 whole entry, looked up): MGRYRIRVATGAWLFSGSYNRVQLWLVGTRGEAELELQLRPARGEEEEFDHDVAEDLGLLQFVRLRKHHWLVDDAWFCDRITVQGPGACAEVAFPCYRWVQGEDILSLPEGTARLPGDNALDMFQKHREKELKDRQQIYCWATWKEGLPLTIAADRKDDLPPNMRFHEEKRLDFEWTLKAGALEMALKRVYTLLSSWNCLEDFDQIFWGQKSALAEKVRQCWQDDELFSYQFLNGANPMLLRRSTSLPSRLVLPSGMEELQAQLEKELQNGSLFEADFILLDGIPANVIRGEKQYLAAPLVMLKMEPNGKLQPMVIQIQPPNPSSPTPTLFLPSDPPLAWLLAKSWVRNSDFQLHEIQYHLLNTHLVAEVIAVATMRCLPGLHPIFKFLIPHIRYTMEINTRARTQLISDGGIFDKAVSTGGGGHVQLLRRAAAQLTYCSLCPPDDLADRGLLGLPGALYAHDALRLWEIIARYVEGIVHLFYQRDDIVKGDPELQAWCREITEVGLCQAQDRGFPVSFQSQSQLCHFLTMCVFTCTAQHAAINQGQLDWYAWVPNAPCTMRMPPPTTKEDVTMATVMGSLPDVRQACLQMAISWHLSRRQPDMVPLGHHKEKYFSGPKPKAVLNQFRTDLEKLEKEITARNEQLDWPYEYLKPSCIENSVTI
#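 Purified human 12hLO (150 nM final) in 25 mM Hepes, 0.01% Triton X-100, pH 7.0 was preincubated 15 min at room temperature with compound. Then 40 uM arachidonic acid was added, 30 min. Hydroperoxide was read by Fe-XO absorbance ratio 573/405 nm.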
# ClpP mod – qHTS Assay for Activators of ClpP | ATP-dependent Clp protease proteolytic subunit (Bacillus subtilis (strain 168)), P80244 | purified B. subtilis ClpP, FRET peptide cleavage, 20 min | Potency, µM (titrated, usually from 57.5 µM), without a hit: at the top dose activity change, negative = active | 340,000 compounds, 1.9% hits | AID 651965, 2013; active = well fitted falling curve with a large enough effect; inconclusive = small, poorly fitted or top-dose-only effect; inactive = no such curve, though single readings can be large or run the other way; note: potency is the fitted concentration of half-maximal effect; the source files actives as falling curves though it sought activators and does not explain the sign; nearly all actives have a fitted effect of over 65% in size
#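 Buffer: 100 mM Tris/HCl pH8, 100 mM KCl, 0.05% low protease BSA, 2.5% glycerol, 0.01% Tween-20. ClpP 10 microg/mL final; 20 min RT; delta FRET normalized to ADEP and DMSO controls.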
# KCNH2 3.1 inh – qHTS for Inhibitors of KCHN2 3.1: Mutant qHTS; activity change, % (tested at about 1.8 µM); 340,000 compounds, 0.95% hits; Potassium voltage-gated channel subfamily H member 2, brain isoform KCNH2 3.1 (human); U2OS KCNH2 3.1, thallium flux FluxOr; hits give low values; AID 720553, 2013;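 active = maximum activity change below -70%; inconclusive = maximum activity change from -70% to -50%; inactive = maximum activity change above -50%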;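 note: thallium influx rate constant from kinetic fluorescence after stimulation buffer; % is set by controls: 0 for no effect and ±100 for the full control effect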
#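 Measured as rate of thallium-driven FluxOr signal in transduced U2OS cells carrying the 3.1 channel, read kinetically for 2 min upon stimulation; values are rate constants scaled to DMSO control wells.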
# KCNH2 WT inh – qHTS for Inhibitors of KCHN2 3.1: Wildtype qHTS; Voltage-gated inwardly rectifying potassium channel KCNH2 (Homo sapiens), Q12809; 340,000 compounds, 0.37% hits; activity change, % at 1.84 µM; U2OS, BacMam KCNH2, thallium flux FluxOr; hits give low values;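 active = maximum activity change below -70%; inconclusive = maximum activity change between -70% and -50%; inactive = maximum activity change above -50%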; note: % is set by controls: 0 for no effect and ±100 for the full control effect
#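 U2OS cells transduced with wild-type KCNH2 virus are loaded with FluxOr dye for 45 min, and thallium flux is measured in kinetic reads before and after stimulation buffer. Rate constants are normalized to DMSO controls.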
# BCR signal inh – qHTS Assay to Find Inhibitors of Chronic Active B-Cell Receptor Signaling; Potency, µM (titrated, usually from 46.1 µM), without a hit: at the highest dose activity change, negative = inhibition, usual class: inhibitors; 340,000 compounds, 0.05% hits; ABC-DLBCL IkBa-CBG/CBR reporter, luminescence ratio, 4 h; active = well fitted inhibition curve with a large enough effect in the signal ratio, with a control signal flat, not every such curve was filed as active; inconclusive = small, poorly fitted or top-dose-only effect, or effect the other way, or a change in a side signal; the % refers to the signal ratio;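 note: potency is the fitted concentration of half-maximal effect; plate controls were basal doxycycline-induced cells for no effect and cells given 10 µM MG132 for full effect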
#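 Cell line TMD8 (human ABC DLBCL), stably expressing tet-inducible CBG68-IkBa fusion and CBR; IMDM/0.5% FBS; cpd up to 46 uM; dox induction, 4 h, 37C/5% CO2; dual luminescence; green/red ratio; MG132 control.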
# LDHA block – qHTS assay for inhibitors of human lactate dehydrogenase; 480,000 compounds, 0.15% hits; purified LDHA, NADH/diaphorase-resazurin fluorescence; hits give low values; activity change, % (values are at about 110 or 230 µM); L-lactate dehydrogenase A chain (Homo sapiens), P00338; in the data active = activity change below about -30%; inconclusive = mostly about -25% to -30%;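 note: plate controls were DMSO wells for no effect and wells without enzyme for full effect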
#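 Human LDH5 (2 nM) was incubated with 0.06 mM NADH and 0.2 mM pyruvate for 5 min at room temperature in Tris pH 7.4. Remaining NADH was coupled through diaphorase/resazurin, and resorufin fluorescence was read at 0 and 20 min.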
# * hit, by the source's call; u = inconclusive; x = not tested or not shown; ! = a repeat was not active; [ ] = another dose, or the depositor's remark. Rows were chosen to be rich in hits. Some 3% of all compounds tested hit in one or more screens of this group.
SMILES,ALOX12 inh,ClpP mod,KCNH2 3.1 inh,KCNH2 WT inh,BCR signal inh,LDHA block
CSc1nc2n(n1)C(c1cccc(Cl)c1)C1=C(CCCC1=O)N2 (stereo not given),5.5%,x,x,x,x,0.7
COC(=O)c1sc(NC(=O)COc2c(C)cc(C)cc2C)nc1C,-7.4%,x,x,x,x,-0.3
OC(COc1ccccc1)CN1CCCC1 (stereo not given),u,-0.2%,25.0,2.9,1.7%,-4.5
O=C(Oc1ccc(N(Cc2cccs2)C2=NS(=O)(=O)c3ccccc32)cc1)c1ccc(Cl)cc1,97.8%[57.4 µM],-22.8%,-99.1*,u,10.4%,-3.0
CCCn1c(=O)c(Cc2ccccc2)c(O)c2ccccc21,0.0%,28.2µM*,19.3,4.2,5.1%,1.0
CCCN1CCN(C(=O)Cn2c(-c3cccs3)cc3ccccc32)CC1,6.6%,31.6µM*,x,x,x,2.0
COC(=O)C1=C(C)N(Cc2ccc(Cl)cc2)C(=S)NC1c1ccc(F)cc1 (stereo not given),39.8µM*,x,x,x,x,x
CCCOc1ccc2oc(=O)c3c(c2c1)CCCN3C(=O)CN1CCc2ccccc2C1,0.2%,17.8µM*,-11.6,-1.8,u,6.9
O=C(O)c1ccc(COc2ccc3c4c(c(=O)oc3c2)CCC4)o1,-1.2%,2.51µM*,-1.5,-3.2,u,0.9
Cc1c(OCC(=O)C(C)(C)C)ccc2c3c(c(=O)oc12)CCC3,u,x,x,x,x,3.1
Cc1ccc(C)c(OC(=O)CN2C(=O)c3ccccc3C2=O)c1,-6.0%,0.2%,1.9,-93.9*,4.8%,2.0
COc1ccc(C2Oc3ccccc3N2C(C)=O)cc1 (stereo not given),6.6%,1.0%,4.0,-0.2,u,1.1
COc1cccc(CC(=O)N2CCC3(CC2)NC(=O)N(c2cccc(F)c2)N3)c1,5.01µM*,x,x,x,x,x
Cc1nc(N2CCN(C(=O)Cc3ccc(Cl)cc3)CC2)cc(C(F)(F)F)n1,2.6%,x,x,x,x,x
COc1cc(CNC(=O)Cc2ccc(Cl)cc2)ccn1,u,x,x,x,x,5.5
COc1cccc(CN2Cc3cc(NS(=O)(=O)c4ccccc4)ccc3OCC2=O)c1OC,10µM*,x,x,x,x,x
O=S(CCN1CCC(n2cccc2)CC1)c1ccccc1 (stereo not given),1.1%,x,x,x,x,-5.1
COCCC(=O)N1CCC(Oc2ccc(C(=O)N(C)CCCC3CCCC3)cc2)CC1,-2.8%,-1.7%,3.0,-5.2,-2.2%,-1.0
Cc1ccc(NC(=O)CN2C(=O)S/C(=C\c3cccn3-c3ccc(C(=O)O)cc3)C2=O)cc1,x,x,x,x,x,-3.4
O=C(C1CCOC1)N1CCC2(CC1)NCCc1c2[nH]c2ccccc12 (stereo not given),13.0%,x,x,x,x,x
Cc1nn(-c2ccccc2)c2nc(N)c(C#N)c(-c3ccc(O)c(O)c3)c12,31.6µM*,-2.2%,21.9,16.4,u,4.5
CC1=NOC(=O)/C1=C\c1ccc(-c2ccc(Cl)cc2Cl)o1,15.8µM*,-0.2%,-18.7,1.2,-20.5%,-3.7
O=C(CCCN1CCC(C(=O)c2ccc(F)cc2)CC1)c1ccc(F)cc1,0.0%,-6.2%,-103.3*,-74.1*,0.0%,-11.9
OC(c1ccccc1)(c1ccccc1)C1CCN(CCCOc2ccc(-c3ccc(F)cc3F)cc2)CC1,39.8µM*,x,x,x,x,x
O=C(O)c1cccc2cc(-c3ccccc3)oc(=O)c12,-39.7%,3.6%,8.5,8.7,3.5%,-0.8
SMILES,ALOX12 inh,ClpP mod,KCNH2 3.1 inh,KCNH2 WT inh,BCR signal inh,LDHA block
N#C/C(=C/c1ccc2c(c1)OCO2)c1nc2ccccc2[nH]1,u,x,x,x,x,0.5
CC(=O)c1c(C)[nH]c(C(=O)Cn2nnc(-c3ccc(C(C)C)cc3)n2)c1C,15.8µM*,x,x,x,x,2.3
COc1ccc(NC(=O)Cc2nnc(SCC(=O)Nc3cc(C)ccc3OC)n2C)cc1,6.3%,25.1µM*,-3.6,29.6,x,-1.7
CCCCCCCn1c(=N)n(CC(O)c2ccco2)c2ccccc21 (stereo not given),-16.2%,x,-106.1*,-38.4,u,-2.9
CCNc1c(NC(=O)Nc2ccc(CC)cc2)c(=O)oc2ccccc12,44.7µM*,x,x,x,x,1.2
CCOC(=O)C1=C(C)NC(=O)NC1c1cccs1 (stereo not given),2.5%,x,19.3,33.1,-0.7%,-13.1
Cc1ccc(Nc2nc(N)nc(CN3CCN(C(=O)c4ccco4)CC3)n2)cc1Cl,-13.1%,-1.3%,-93.8*,-9.6,-0.8%,-11.5
CCN(CC)CCn1c2ccccc2c2n[nH]c(=S)nc21,31.6µM*,x,-43.9,52.8,3.6%,-1.1
O=c1c2c(-c3ccccc3)csc2ncn1/N=C/c1cn(-c2ccccc2)nc1-c1cccs1,x,x,x,x,x,-2.7
C=C1CCN([C@@H](Cc2ccccc2)C(=O)NCc2ccc(Cl)cc2)S(=O)(=O)c2ccccc21,15.0%,-0.3%,-70.4*,-15.2,x,-0.4
O=C(O)CSC(=O)c1ccccc1Cl,u,x,x,x,x,-7.6
OCC1(CCc2ccccc2)CCN(Cc2cc(F)ccc2-n2cccn2)CC1,7.1%,-1.2%,-99.4*,-28.1,5.5%,-6.5
CC(=O)NC1(C)CCCN(Cc2cccc(-c3c(C)noc3C)c2)C1 (stereo not given),39.8µM*,x,x,x,x,x
COc1ccccc1-c1cc(=O)c2cc(NS(=O)(=O)c3ccccc3)ccc2o1,u,x,x,x,x,1.4
COc1ccc2ccccc2c1C1C(C#N)=C(N)OC2=C1C(=O)CC(C)(C)C2 (stereo not given),u,x,x,x,x,7.5
O=C(CN(c1ccccc1)S(=O)(=O)c1ccccc1)NCC1CCCO1 (stereo not given),u,x,x,x,x,-0.7
CCCn1nnnc1CN1CCCC1c1ccc2c(c1)OCCO2 (stereo not given),-3.5%,x,x,x,x,-0.2
CCCCn1c(/C=N/Nc2nc3ccccc3[nH]2)nc2ccccc21,-1.4%,-7.6%,-44.3,-73.4*,-11.0%,-0.7
CCCNC(=O)c1ccc2c(=O)n3c(-c4ccc(C)cc4)csc3nc2c1,11.2µM*,-20.1%,5.7,-1.1,0.1%,12.2
CC1CC(C)CN(Cc2nc(N)nc(Nc3ccccc3)n2)C1 (stereo not given),-9.4%,0.5%,-30.7,29.6,-1.4%,-2.1
COc1ccc(CC(=O)N2CCC(c3n[nH]c(=O)n3-c3ccc(C)cc3)CC2)cc1Cl,23.4%,x,x,x,x,x

# Bioassay records (PubChem BioAssay)
